# Measurements taken from PubChem BioAssay AID651953 (The Scripps Research Institute Molecular Screening Center, 2012).
# Hit rate of the full screen: of about 2,400 compounds, about 430 (18%) were called active. Rule as the data show it: active = activation above about 12%; inactive = the rest. The list is a sample of the results.
# Test: nonspecific calcium signal increase, Ga16 cells – cell-based, fluorescence, counter-screen for TAAR1 antagonist project (AID 651953);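 also: 0% = vehicle wells and 100% = saturating stimulus response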
# Conditions: Ga16-expressing cells, agonist counterscreen, at 3 µM, hits give high values
row,Compound,activation
1,CCc1ccc2c(c1)NC(=O)C2(C)Cc1ccc(OC(F)(F)F)cc1 (centres undefined),14.4% (active)
2,CC(=O)OCCN(CCCn1c(-c2ccncc2)nc2ccccc21)c1nc(-c2ccc(C)cc2)cs1,12.8% (active)
3,O=C(Nc1ccccc1-c1nnn(CC(=O)N2CCN(c3ccccc3)CC2)n1)c1cccs1,8.25% (inactive)
4,O=C(Oc1ccc(-c2nnco2)cc1)c1ccc(F)c(S(=O)(=O)N2CCOCC2)c1,11.4% (inactive)
5,C=CCC[C@@H](Cc1ccc(F)cc1)C(=O)O[C@H](CNC(=O)[C@H](CC=C)CC(=O)N(CCO)Cc1ccccc1)c1ccccc1,5.79% (inactive)
6,COc1ccc(C(=O)Oc2ccc(-c3nnco3)cc2)cc1S(=O)(=O)N1CCOCC1,8.48% (inactive)
7,O=C(Nc1ccc(-c2nnc(-c3ccccc3)o2)cc1)c1ccc(Br)o1,1.44% (inactive)
8,CC(=O)N1CCN(C(=O)c2cc(-c3ccc(Cl)s3)nc3ccccc23)CC1,11.8% (active)
9,O=C(COC(=O)c1c2c(nc3ccccc13)CCCC2)c1ccc(Br)s1,2.67% (inactive)
10,CCN=C1SC(CC(=O)Nc2ccc(C)cc2)C(=O)N1CC (centres undefined),9.6% (inactive)
11,O=C(N/N=C/c1ccc(Cl)c(Cl)c1)c1ccc2nc[nH]c2c1,7.7% (inactive)
12,COC(=O)c1sccc1NC(=O)c1cc(OC)c(OC)c(OC)c1,5.58% (inactive)
13,COC(=O)C1=C(C)N(Cc2ccc(F)cc2)C(=S)NC1c1cccc(Cl)c1 (centres undefined),2.63% (inactive)
14,CCOC(=O)C1=C(NC(=S)NC(=O)c2ccccc2)c2ccccc2CC1(C)C,11.8% (active)
15,COc1cc(SC#N)ccc1N=Cc1c(C)[nH]n(-c2ccc(C)cc2)c1=O,7.36% (inactive)
16,Cc1ccc2c(c1)N(CC(=O)NCCc1ccc(Cl)cc1)C(=O)c1cccnc1O2,8.82% (inactive)
17,O=C(NCc1ccc2c(c1)OCO2)c1c(-c2ccsc2)sc2ccccc12,3.18% (inactive)
18,O=C(COC(=O)c1ccccc1SCC(=O)N1CCCC1)Nc1ccccc1OC(F)F,9.11% (inactive)
19,COc1cc(OC)cc(C(=O)OCC(=O)Nc2sccc2C(N)=O)c1,13.5% (active)
20,COc1cc(/C=C2/C(=O)ON=C2C)ccc1OCc1ccccc1F,12.4% (active)
21,O=c1[nH]c(CSc2ncc(-c3ccc(F)cc3)n2Cc2ccco2)nc2ccccc12,9.09% (inactive)

row,Compound,activation
1,CC(=O)Nc1ccc(NC(=O)COC(=O)C2CCC(C(C)(C)C)CC2)cc1 (centres undefined),12.5% (active)
2,CCC(=O)Oc1cccc(C(=O)Nc2ccc(-c3nnc(-c4ccco4)o3)cc2)c1,4.99% (inactive)
3,CC(=O)n1cc([C@H]2C=C(C(=O)N3CCOCC3)O[C@@H](OCc3ccc(CO)cc3)C2)c2ccccc21,8.38% (inactive)
4,Clc1ccc(Nc2ncnc3c2nnn3Cc2ccccc2)cc1,3.96% (inactive)
5,CC/C(=N/Nc1ccccc1)c1cnnc(SC)n1,-1.08% (inactive)
6,COc1ccc(C(=O)Nc2cccc(NC(=O)c3ccc(OC)cc3OC)n2)c(OC)c1,8.74% (inactive)
7,COc1ccc(C2=NOC(Cn3nc(C(=O)NCc4ccc5c(c4)OCO5)cc3-c3ccccc3)C2)cc1 (centres undefined),7.98% (inactive)
8,COc1ccc(CC(=O)Nc2c(C(N)=O)oc3ccccc23)cc1,6.51% (inactive)
9,Cn1c(C(=O)NCCc2ccsc2)cc2c(=O)n(C)c3ccccc3c21,6.98% (inactive)
10,CSc1nc(-c2ccccc2)nc(C(Cl)Cl)n1,2.33% (inactive)
11,Cc1cccc(C)c1NC(=O)CNC(=O)C1CCCC1,2.04% (inactive)
12,Cc1cccc(NC(=O)c2ccc(COc3ccccc3[N+](=O)[O-])o2)n1,4.04% (inactive)
13,COc1cc2ccccc2cc1C(=O)Nc1ccc(NC(=O)c2cccs2)cc1,7.21% (inactive)
14,CNC(=O)c1ccsc1NC(=O)c1ccc(S(=O)(=O)N2CCc3ccccc32)cc1,9.94% (inactive)
15,CCOC(=O)C1C(c2ccc(OC)c(OC)c2)c2c([nH][nH]c2=O)CC1(C)O (centres undefined),3.55% (inactive)
16,COc1ccc(CCNC(=O)c2ccc(CS(=O)(=O)c3ccc(Br)cc3)o2)cc1OC,13.5% (active)
17,COc1ccc(-c2nn(-c3ccccc3)cc2C(=O)Nc2nccs2)cc1OC,7.16% (inactive)
18,N#Cc1cccc(NC(=O)COC(=O)c2ccccc2C(=O)c2ccc(Cl)c([N+](=O)[O-])c2)c1,10.4% (inactive)
19,O=C(COC(=O)CCCSc1nc2ccccc2[nH]1)Nc1ccc(Oc2ccccc2)cc1,8.31% (inactive)
20,COC(=O)[C@@]1(Sc2ccc(C)cc2)CC(=O)N(c2cccc(SC)c2)[C@@H]1c1ccccc1,7.65% (inactive)
21,NNC(=O)CNC(c1ccccc1)c1cc(Cl)ccc1NC(=O)c1ccccc1 (centres undefined),9.38% (inactive)

row,Compound,activation
1,O=C(NCCN1CCOCC1)c1ccccc1N1C(=O)[C@@H]2Cc3c([nH]c4ccccc34)C(c3cccc(Cl)c3)N2C1=O (some centres undefined),6.37% (inactive)
2,Cc1ccc(-n2c(C)cc(/C=N\NC(=O)CC(=O)NC(C)C)c2C)cc1,8.51% (inactive)
3,CC(C)N(Cc1ccccc1)C(=O)COC(=O)c1ccccc1SCC(=O)N1CCCC1,8.17% (inactive)
4,COc1ccc(S(=O)(=O)N(CC(=O)NCc2ccco2)c2ccc(F)cc2)cc1,7.35% (inactive)
5,CSc1ncnc2c1ncn2CC(=O)C1CCC2C3CCC4=CC(=O)CCC4(C)C3CCC12C (centres undefined),15.7% (active)
6,Fc1ccc(/C=N/Nc2nc(-c3cccnc3)nc3ccccc23)cc1,5.53% (inactive)
7,COC(=O)Cc1nnn2c1[C@H](C)[C@H](c1ccccc1Br)OCC2,9.39% (inactive)
8,C=CCn1c(SCc2cccc(F)c2)nc2cc(C(=O)N3CCC(C(N)=O)CC3)ccc2c1=O,10.2% (inactive)
9,COc1ccc(-c2cc(C(=O)Nc3ccccc3O)c3ccccc3n2)cc1,10.9% (inactive)
10,C[C@H](O)[C@@H]1C(=O)N2CCc3c([nH]c4c(-c5ccc6c(c5)OCO6)cccc34)[C@@H]2C[C@@H]1N(C)C(=O)c1ccco1,5.11% (inactive)
11,CCOc1cc(/C=N/NC(=O)c2cc(-c3ccccc3)nc3ccccc23)ccc1O,7.59% (inactive)
12,CCCCNc1c(-c2cccc(Sc3ccc(OC)cc3)c2)nc2ccccn12,6.41% (inactive)
13,Cn1c2ccccc2c(=O)c2c(=O)n(Cc3ccco3)c(COc3ccccc3)nc21,11.7% (active)
14,Oc1ccc(/C=N/Nc2nc(-c3ccccc3F)nc3ccccc23)c(O)c1,11.9% (active)
15,COc1ccc(NC(=O)C2CCCN(S(=O)(=O)c3cccc4cccnc34)C2)cc1OC (centres undefined),7.3% (inactive)
16,O=C1c2ccccc2C(=O)N1CCC#Cc1ccc2cc(C3(O)CCCCC3)oc(=O)c2c1,12.9% (active)
17,COc1ccc(NC(=O)c2cc(-c3ccc(C)o3)nc3ccccc23)cc1,8.64% (inactive)
18,Cc1onc(-c2c(F)cccc2Cl)c1C(=O)Nc1cccc(S(=O)(=O)N2CCCCC2)c1,9.53% (inactive)
19,Nc1nonc1-n1nnc(C(=O)N/N=C/c2c[nH]c3ccccc23)c1-c1ccccc1,6.4% (inactive)
20,COc1ccc(CCNC(=O)C(=O)NCC2OCCN2S(=O)(=O)c2ccc(OC)c(C)c2)cc1 (centres undefined),7.62% (inactive)
21,O=C(OCC(=O)N(CCc1ccccc1)Cc1ccccc1)c1ccccc1[N+](=O)[O-],9.58% (inactive)

row,Compound,activation
1,Cc1ccc(SCc2c(C(=O)N/N=C/c3cccnc3)nnn2-c2nonc2N)cc1,17.4% (active)
2,COc1ccc(S(=O)(=O)N2CCCC(C(=O)Nc3ccc(NC(=O)c4ccccn4)cc3)C2)cc1 (centres undefined),9.11% (inactive)
3,COC(=O)Cc1nnn2c1[C@H](C)[C@H](c1ccccc1[N+](=O)[O-])OCC2,-1.09% (inactive)
4,Cc1nn(-c2ccccc2)c(C)c1NC(=O)COC(=O)c1cc(Cl)ccc1O,11.4% (inactive)
5,CC(C)(C)OC(=O)NCCCCCNC(=O)c1nc[nH]c1C(=O)NCc1ccccc1,7.75% (inactive)
6,COc1ccc(N(CC(=O)N/N=C/c2cccs2)S(=O)(=O)c2ccc(OC)c(OC)c2)cc1,8.47% (inactive)
7,COc1ccc(OC)c2[nH]c(=O)c(CCNC(=O)C(=O)c3c[nH]c4ccccc34)cc12,9.04% (inactive)
8,Cc1ccccc1NC(=O)Cc1nc(COC(=O)C(C)(C)Oc2ccc(Cl)cc2)cs1,7.78% (inactive)
9,C=CCC[C@H](Cc1ccc(F)cc1)C(=O)OC[C@H](C)NC(=O)[C@H](CC=C)CC(=O)N(CCO)Cc1ccccc1,8.66% (inactive)
10,CCOc1ccc(NC(=O)N2CC=C(n3c(=O)[nH]c4ccccc43)CC2)cc1,8.85% (inactive)
11,O=C(NCCN1CCOCC1)c1ccc(/C=C2\Sc3ccccc3N(Cc3ccc(F)cc3)C2=O)cc1,9.85% (inactive)
12,Cc1cc(Br)ccc1NC(=O)c1cnc(N2CCN(c3ccccn3)CC2)c2ccccc12,7.37% (inactive)
13,O=C(N/N=C/c1ccc(OC(=O)c2ccccc2Cl)cc1)c1ccc(O)cc1,8.92% (inactive)
14,CSCCC(NC(=O)COc1ccccc1)C(=O)OCCOc1ccc(Br)cc1 (centres undefined),4.3% (inactive)
15,O=S(=O)(c1cccs1)N1CCCc2nc(-c3ccc(Br)cc3)ccc21,5.49% (inactive)
16,CN(c1ccccc1)S(=O)(=O)c1cc(C(=O)Nc2nc3ccccc3[nH]2)ccc1Cl,8.92% (inactive)
17,C[C@H](NC(=O)c1nc[nH]c1C(=O)NCC(=O)OC(C)(C)C)C(=O)OCc1ccccc1,6.84% (inactive)
18,C[C@@H]1CN([C@@H](C)CO)S(=O)(=O)c2ccc(C#Cc3cccc(F)c3)cc2O[C@H]1CN(C)S(=O)(=O)c1cn(C)cn1,13.6% (active)
19,Oc1ccccc1N1CCN(c2ncnc3sc(-c4ccccc4)cc23)CC1,6.72% (inactive)
20,COc1ccc(CCNC2=C(Cl)C(=O)N(Cc3ccccc3)C2=O)cc1OC,10.4% (inactive)
21,O=C(CN1CCCSc2ccccc21)N1CCN(S(=O)(=O)c2cccc(F)c2)CC1,8.97% (inactive)
